From PubChem BioAssay (NCI)
Compounds without any hit were thinned out: in the full panel of roughly 79,000, 15% have a hit. A number with no mark means an inactive call. Active and inactive are the calls of the source. Rule as the data show it: active = growth inhibition above about 70%; inactive = the rest.

Experiments:
[1] = NCI Yeast Anticancer Drug Screen. Data for the rad50 strain (AID 155);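 also: 0% = growth of vehicle-only cultures of the same strain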; conditions: S. cerevisiae rad50 strain growth inhibition, stronger effect = higher value
Method in brief: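 Vehicle-treated cultures provide the reference for the growth inhibition reported for compound-exposed, repair-deficient yeast.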

[2] = NCI Yeast Anticancer Drug Screen. Data for the mec2-1 strain (AID 157); conditions: S. cerevisiae mec2-1 strain, stronger effect = higher value
Method in brief: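 Yeast mec2-1 mutant treated with compound. Readout: growth inhibition vs vehicle controls.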

[3] = NCI Yeast Anticancer Drug Screen. Data for the sgs1 mgt1 strain (AID 161);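 also: 0% = growth of cultures given vehicle only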; conditions: S. cerevisiae sgs1 mgt1 strain, stronger effect = higher value
Method in brief: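 Read-out: growth inhibition vs vehicle controls. Cells: mutant yeast strain deficient in DNA damage repair.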

[4] = NCI Yeast Anticancer Drug Screen. Data for the cln2 rad14 strain (AID 165);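 also: 0% = growth equal to vehicle treated cultures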; conditions: S. cerevisiae cln2 rad14 strain, stronger effect = higher value
Method in brief: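 cln2 rad14 yeast strain; compound exposure; growth inhibition read vs vehicle controls.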

[5] = NCI Yeast Anticancer Drug Screen. Data for the bub3 strain (AID 167); conditions: S. cerevisiae bub3 mutant strain, stronger effect = higher value
Method in brief: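 Mutant yeast screening strain plus compound; vehicle-treated cultures serve as the 0% inhibition reference.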

[6] = NCI Yeast Anticancer Drug Screen. Data for the mlh1 rad18 strain (AID 175); conditions: S. cerevisiae mlh1 rad18 strain growth inhibition, stronger effect = higher value
Method in brief: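 Yeast w/ defined DNA-repair lesions; compound exposure; growth vs vehicle controls → % inhibition.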

[7] = at 5.0 µM (retest, dose inferred, filed as 0.5)
[8] = at 50.0 µM (retest, dose inferred, filed as 5.0)

c1cc2ccc1C1NCCCN1CCN1CCCNC1c1ccc(cc1)C1NCCCN1CCN1CCCNC21 (stereo not given)
growth inhibition [1, 7]: 3%
growth inhibition [1, 8]: -11%
growth inhibition ([1]; at 50.0 µM): -8.3%
growth inhibition [2, 7]: -19%
growth inhibition [2, 8]: -2%
growth inhibition ([2]; at 50.0 µM): -22.6%
growth inhibition [3, 7]: -14%
growth inhibition [3, 8]: 3%
growth inhibition ([3]; at 50.0 µM): -2%
growth inhibition [4, 7]: -25%
growth inhibition [4, 8]: -8%
growth inhibition ([4]; at 50.0 µM): 53.2%
growth inhibition [5, 7]: -1%
growth inhibition [5, 8]: -1%
growth inhibition ([5]; at 50.0 µM): 4.1%
growth inhibition [6, 7]: -28%
growth inhibition [6, 8]: -14%
growth inhibition ([6]; at 50.0 µM): -31.4%

CC(C)n1nnc2c3ccccc3c3ccccc3c21
growth inhibition [1, 7]: 3%
growth inhibition [1, 8]: 11%
growth inhibition ([1]; at 50.0 µM): -7.5%
growth inhibition [2, 7]: 5%
growth inhibition [2, 8]: -1%
growth inhibition ([2]; at 50.0 µM): 4.1%
growth inhibition [3, 7]: -2%
growth inhibition [3, 8]: 6%
growth inhibition ([3]; at 50.0 µM): 11.8%
growth inhibition [4, 7]: 15%
growth inhibition [4, 8]: 19%
growth inhibition ([4]; at 50.0 µM): -1.25%
growth inhibition [5, 7]: 14%
growth inhibition [5, 8]: 12%
growth inhibition ([5]; at 50.0 µM): 5.9%
growth inhibition [6, 7]: -10%
growth inhibition [6, 8]: 15%
growth inhibition ([6]; at 50.0 µM): 0%

C=C1C(=O)OC2C(C)C3C=CC(=O)[C@@]3(C)C(OC(=O)/C(C)=C/C)C1[C@@H]2OC(C)=O (stereo not given in full)
growth inhibition [1, 7]: 3%
growth inhibition [1, 8]: 91% (active)
growth inhibition ([1]; at 50.0 µM): 80.2% (active)
growth inhibition [2, 7]: 16%
growth inhibition [2, 8]: 95% (active)
growth inhibition ([2]; at 50.0 µM): 88.5% (active)
growth inhibition [3, 7]: 13%
growth inhibition [3, 8]: 92% (active)
growth inhibition ([3]; at 50.0 µM): 87.8% (active)
growth inhibition [4, 7]: 11%
growth inhibition [4, 8]: 81% (active)
growth inhibition ([4]; at 50.0 µM): 79.3% (active)
growth inhibition [5, 7]: 4%
growth inhibition [5, 8]: 93% (active)
growth inhibition ([5]; at 50.0 µM): 89.5% (active)
growth inhibition [6, 7]: 16%
growth inhibition [6, 8]: 94% (active)
growth inhibition ([6]; at 50.0 µM): 87% (active)

O=C1/C(=C/c2ccccc2)CNC/C1=C\c1ccccc1
growth inhibition [1, 7]: -11%
growth inhibition [1, 8]: 98% (active)
growth inhibition ([1]; at 50.0 µM): 98.7% (active)
growth inhibition [2, 7]: 26%
growth inhibition [2, 8]: 97% (active)
growth inhibition ([2]; at 50.0 µM): 99.3% (active)
growth inhibition [3, 7]: -7%
growth inhibition [3, 8]: 96% (active)
growth inhibition ([3]; at 50.0 µM): 95.2% (active)
growth inhibition [4, 7]: 10%
growth inhibition [4, 8]: 98% (active)
growth inhibition ([4]; at 50.0 µM): 92.5% (active)
growth inhibition [5, 7]: 6%
growth inhibition [5, 8]: 98% (active)
growth inhibition ([5]; at 50.0 µM): 94.2% (active)
growth inhibition [6, 7]: -4%
growth inhibition [6, 8]: 98% (active)
growth inhibition ([6]; at 50.0 µM): 99.2% (active)

N#CC(C#N)C(c1ccccc1)c1ccccc1
growth inhibition [1, 7]: -4%
growth inhibition [1, 8]: 5%
growth inhibition ([1]; at 50.0 µM): 13.1%
growth inhibition [2, 7]: 6%
growth inhibition [2, 8]: 20%
growth inhibition ([2]; at 50.0 µM): 17.9%
growth inhibition [3, 7]: 1%
growth inhibition [3, 8]: -41%
growth inhibition ([3]; at 50.0 µM): 11%
growth inhibition [4, 7]: -3%
growth inhibition [4, 8]: -10%
growth inhibition ([4]; at 50.0 µM): -1.1%
growth inhibition [5, 7]: 0%
growth inhibition [5, 8]: 0%
growth inhibition ([5]; at 50.0 µM): 1.75%
growth inhibition [6, 7]: -1%
growth inhibition [6, 8]: 2%
growth inhibition ([6]; at 50.0 µM): 10.5%

O=C1c2ccc(O)cc2C(=O)c2c1ccc(O)c2O
growth inhibition [1, 7]: 28%
growth inhibition [1, 8]: 97% (active)
growth inhibition ([1]; at 50.0 µM): 76% (active)
growth inhibition [2, 7]: 26%
growth inhibition [2, 8]: 95% (active)
growth inhibition ([2]; at 50.0 µM): 67.3%
growth inhibition [3, 7]: 46%
growth inhibition [3, 8]: 96% (active)
growth inhibition ([3]; at 50.0 µM): 83% (active)
growth inhibition [4, 7]: 9%
growth inhibition [4, 8]: 73% (active)
growth inhibition ([4]; at 50.0 µM): 41.3%
growth inhibition [5, 7]: 37%
growth inhibition [5, 8]: 94% (active)
growth inhibition ([5]; at 50.0 µM): 76.9% (active)
growth inhibition [6, 7]: 45%
growth inhibition [6, 8]: 97% (active)
growth inhibition ([6]; at 50.0 µM): 77.4% (active)

CC(=O)[O-].[Mn+3].[O-]c1ccc(Cl)cc1C=NCCN=Cc1cc(Cl)ccc1[O-]
growth inhibition [1, 7]: -2%
growth inhibition [1, 8]: 92% (active)
growth inhibition ([1]; at 50.0 µM): 98.8% (active)
growth inhibition [2, 7]: -3%
growth inhibition [2, 8]: 66%
growth inhibition ([2]; at 50.0 µM): 98.5% (active)
growth inhibition [3, 7]: 6%
growth inhibition [3, 8]: 87% (active)
growth inhibition ([3]; at 50.0 µM): 98.6% (active)
growth inhibition [4, 7]: 8%
growth inhibition [4, 8]: 89% (active)
growth inhibition ([4]; at 50.0 µM): 89.2% (active)
growth inhibition [5, 7]: 16%
growth inhibition [5, 8]: 98% (active)
growth inhibition ([5]; at 50.0 µM): 98.2% (active)
growth inhibition [6, 7]: -1%
growth inhibition [6, 8]: 93% (active)
growth inhibition ([6]; at 50.0 µM): 98.6% (active)

C=CCOC(=O)CC(OC(C)=O)C(CC)CC(C)C (stereo not given)
growth inhibition [1, 7]: 0%
growth inhibition [1, 8]: 26%
growth inhibition ([1]; at 50.0 µM): 24.4%
growth inhibition [2, 7]: -1%
growth inhibition [2, 8]: 12%
growth inhibition ([2]; at 50.0 µM): 19.1%
growth inhibition [3, 7]: -6%
growth inhibition [3, 8]: 3%
growth inhibition ([3]; at 50.0 µM): 18.3%
growth inhibition [4, 7]: 2%
growth inhibition [4, 8]: 20%
growth inhibition ([4]; at 50.0 µM): 80.7% (active)
growth inhibition [5, 7]: 3%
growth inhibition [5, 8]: 15%
growth inhibition ([5]; at 50.0 µM): 40.3%
growth inhibition [6, 7]: 0%
growth inhibition [6, 8]: 12%
growth inhibition ([6]; at 50.0 µM): 27.9%

c1ccc2c(c1)OCC(CN1CCN(CC3COc4ccccc4O3)CC1)O2 (stereo not given)
growth inhibition [1, 7]: 41%
growth inhibition [1, 8]: 57%
growth inhibition ([1]; at 50.0 µM): 76.7% (active)
growth inhibition [2, 7]: 36%
growth inhibition [2, 8]: 51%
growth inhibition ([2]; at 50.0 µM): 67%
growth inhibition [3, 7]: 47%
growth inhibition [3, 8]: 55%
growth inhibition ([3]; at 50.0 µM): 77.7% (active)
growth inhibition [4, 7]: 52%
growth inhibition [4, 8]: 58%
growth inhibition ([4]; at 50.0 µM): 84% (active)
growth inhibition [5, 7]: 47%
growth inhibition [5, 8]: 60%
growth inhibition ([5]; at 50.0 µM): 67.9%
growth inhibition [6, 7]: 47%
growth inhibition [6, 8]: 60%
growth inhibition ([6]; at 50.0 µM): 81.2% (active)

CC(=O)OCC1OC(n2cnc3c(Cl)nc(Cl)nc32)C(OC(C)=O)C1OC(C)=O (stereo not given)
growth inhibition [1, 7]: 0%
growth inhibition [1, 8]: 0%
growth inhibition ([1]; at 50.0 µM): 73.7% (active)
growth inhibition [2, 7]: 1%
growth inhibition [2, 8]: 5%
growth inhibition ([2]; at 50.0 µM): 54.1%
growth inhibition [3, 7]: -1%
growth inhibition [3, 8]: 7%
growth inhibition ([3]; at 50.0 µM): 75.3% (active)
growth inhibition [4, 7]: 3%
growth inhibition [4, 8]: 3%
growth inhibition ([4]; at 50.0 µM): 72.6% (active)
growth inhibition [5, 7]: 1%
growth inhibition [5, 8]: -2%
growth inhibition ([5]; at 50.0 µM): 70% (active)
growth inhibition [6, 7]: -1%
growth inhibition [6, 8]: 0%
growth inhibition ([6]; at 50.0 µM): 74.1% (active)
